From PubChem BioAssay
DAT uptake mod: modulates human dopamine transporter uptake under cocaine; Q01959; LLC-PK1 hDAT cells, [14C]-dopamine uptake with cocaine IC80; actives deviate in either direction; B-score at 10 µM; 1.3% of 110,000 active;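 active = Z score or B-score, a plate-position-corrected score, falls beyond the plate's 99.7% confidence bounds, in either direction; inactive = both scores lie inside the 99.7% bounds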;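 note: scored against the spread of the other compound wells on the same plate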
D1 mod: allosterically modulates the human D1 dopamine receptor; HEK293 D1, CRE-luciferase, dopamine EC30 potentiation; actives deviate in either direction; P21728; B-score at 10 µM; 5.9% of 58,000 active;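 active = luminescence count or its row- and column-corrected plate score outside the 99.7% band of the plate's sample wells, on either side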
PostGolgi ctrl: yeast control strain growth, post-Golgi counter-screen. efflux-deficient yeast background strain, growth absorbance A615, 16 h. inhibition, % at 10 µM. 5% of 98,000 active. AID 738
PLAP act: activates human placental alkaline phosphatase; 1.2% of 96,000 active; purified PLAP enzyme, luminescent substrate read-out; active compounds read high; activation fold at 20 µM; in the data active = activation fold above about 2
Target sequence (P05187 whole entry, looked up): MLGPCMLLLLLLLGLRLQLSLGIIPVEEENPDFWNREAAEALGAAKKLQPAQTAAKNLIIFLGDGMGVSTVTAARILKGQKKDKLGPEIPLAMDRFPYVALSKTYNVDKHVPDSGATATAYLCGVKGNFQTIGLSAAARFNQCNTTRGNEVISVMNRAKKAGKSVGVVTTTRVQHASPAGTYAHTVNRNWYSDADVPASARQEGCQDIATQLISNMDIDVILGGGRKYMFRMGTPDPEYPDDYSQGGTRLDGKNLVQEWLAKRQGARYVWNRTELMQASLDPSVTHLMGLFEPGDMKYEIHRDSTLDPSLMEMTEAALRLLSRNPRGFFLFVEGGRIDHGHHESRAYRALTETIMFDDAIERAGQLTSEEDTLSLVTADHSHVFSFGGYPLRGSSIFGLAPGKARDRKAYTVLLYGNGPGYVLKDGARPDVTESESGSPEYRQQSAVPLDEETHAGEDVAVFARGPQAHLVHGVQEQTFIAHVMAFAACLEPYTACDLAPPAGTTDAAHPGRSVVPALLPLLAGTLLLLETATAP
PostGolgi yeast: growth inhibition of a yeast mutant, post-Golgi transport screen. inhibition, % at 10 µM. AID 739. 0.9% of 98,000 active. post-Golgi transport phenotypic cell assay;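 note: yeast cells grown in 1536-well plates; yeast grown about 18 h at 30C before absorbance read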
Cav32 inh: human Cav3.2 channel inhibition, primary screen | Cav3.2-expressing cells, Fluo-4 calcium fluorescence FDSS; active compounds read low | B-score at 10 µM | 4% of 100,000 active | AID 449739;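 active = single-dose well whose peak fluorescence ratio is a statistical outlier from its plate by either plate-standardised score or position-corrected B-score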
The depositor's hits bear a star. Sampled rows, rich in hits. Any-hit rate of the full collection: about 12%. Cut-off read from the data, not from the text of the source, unless noted: active = inhibition above about 30%; inactive = the rest.

Screening CS(=O)(=O)c1ccc2nc(NC(=O)c3cccs3)sc2c1 returned DAT uptake mod 0.28, D1 mod -5.7*, PostGolgi ctrl 8, PLAP act 1, PostGolgi yeast -1 and Cav32 inh -0.31.
`CC(=O)c1sc(NC(=O)C2(F)C(F)(F)C(F)(F)C(F)(F)C(F)(F)C2(F)F)nc1C` gave DAT uptake mod -2.2, D1 mod -2.1*, PostGolgi ctrl 22, PLAP act 1.2, PostGolgi yeast -1 and Cav32 inh -4*.
COc1ccc(CNC(=O)CN(CC2CCCO2)C(=O)CNS(=O)(=O)c2ccc(F)cc2)cc1 (stereo not drawn) was read as DAT uptake mod 0.77, D1 mod 0.19, PostGolgi ctrl 9, PLAP act 1.5, PostGolgi yeast -1 and Cav32 inh -6.2*.
For O=C1CC(NCc2ccncc2)C(=O)N1c1ccc(Cl)cc1 (stereo not drawn) the results were DAT uptake mod -0.12, D1 mod 0.0079, PostGolgi ctrl 2, PLAP act 1, PostGolgi yeast -8 and Cav32 inh 0.48.
CCC(=O)c1cn(CC(=O)NCc2cccnc2)c2ccccc12 was read as DAT uptake mod 0.078, D1 mod -0.44, PostGolgi ctrl 8, PLAP act 0.9, PostGolgi yeast -1 and Cav32 inh 0.39.
`Cc1ccc(-c2cc(N)n(Cc3ccc(Cl)cc3)n2)cc1` gave DAT uptake mod -0.8, PostGolgi ctrl 6, PLAP act 0.9, PostGolgi yeast -1 and Cav32 inh -5*.
For CCc1nnc(NC(=O)CSc2nnc(-c3ccccc3O)n2-c2ccc(C)cc2C)s1 the results were DAT uptake mod -0.14, D1 mod -1.1, PostGolgi ctrl 24, PLAP act 1.3, PostGolgi yeast 17 and Cav32 inh -9*.
CC(=O)n1cc([C@H]2C=C(C(=O)N3CCOCC3)O[C@@H](OCCCCO)C2)c2ccccc21 was read as DAT uptake mod 0.17 and Cav32 inh 0.18.
`COc1ccc(OCC(O)COc2ccc(C(=O)O)cc2)cc1` (stereo not drawn) gave DAT uptake mod 2.7*, D1 mod -0.16, PostGolgi ctrl -1, PLAP act 1, PostGolgi yeast -1 and Cav32 inh -0.66.
`CSC1=C(C#N)C(C)C2=C(CC(C)(C)CC2=O)N1` (stereo not drawn) gave DAT uptake mod 0.81, D1 mod -1.7, PostGolgi ctrl 2, PLAP act 0.8, PostGolgi yeast 2 and Cav32 inh 2.6.
Cc1ccc(C)c(NC(=O)c2nc(-c3ccccc3)n(-c3ccccc3)n2)c1 was read as DAT uptake mod 0.11, PostGolgi ctrl 23, PLAP act 1.1, PostGolgi yeast -1 and Cav32 inh -5.8*.
`N#Cc1sc2nc(-c3ccccc3)cc(-c3ccco3)c2c1N` gave DAT uptake mod -0.67, D1 mod 2.3, PostGolgi ctrl 19, PLAP act 1, PostGolgi yeast 20 and Cav32 inh -0.63.
Screening O=c1c(Cl)nc2cc(Cl)ccc2n1CCNc1ncc(C(F)(F)F)cc1Cl returned DAT uptake mod 1.5, PostGolgi ctrl 99*, PLAP act 1, PostGolgi yeast 76* and Cav32 inh 2.3.
Screening COc1cc(C2c3c(n[nH]c3C)C(=O)N2c2ccc(C)cc2)ccc1O (stereo not drawn) returned DAT uptake mod 0.83, D1 mod 0.22, PostGolgi ctrl -3, PLAP act 2.2*, PostGolgi yeast -1 and Cav32 inh 0.8.
Clc1ccc(CCNc2nc3ccccc3n3nnnc23)cc1 was read as PostGolgi ctrl 3, PLAP act 1.1 and PostGolgi yeast -8.
Screening COc1cc(C2C(C(=O)c3ccco3)=C(O)C(=O)N2CCc2ccccc2)ccc1O (stereo not drawn) returned DAT uptake mod -3.3*, PostGolgi ctrl 28, PLAP act 1.3, PostGolgi yeast 8 and Cav32 inh 0.42.
`COC(=O)c1ccc(NC(=O)c2cn(-c3ccccc3)nc2-c2ccncc2)cc1` gave DAT uptake mod -1.4, PostGolgi ctrl 32*, PLAP act 1.1, PostGolgi yeast 72* and Cav32 inh 0.34.
For COc1ccc(S(=O)(=O)Cc2ccc(C(=O)N3CCN(c4cc(Cl)ccc4C)CC3)o2)cc1 the results were DAT uptake mod 0.61, D1 mod -1.8, PostGolgi ctrl 32*, PLAP act 1.6, PostGolgi yeast -8 and Cav32 inh -2.
Screening O=C(O)CCC(=O)OC1CC2CCC1C2 (stereo not drawn) returned DAT uptake mod 0.19, D1 mod 0.0017, PostGolgi ctrl -2, PLAP act 1.3, PostGolgi yeast -8 and Cav32 inh -0.29.
Cc1cc(C)cc(COn2ccnc2)c1 was read as DAT uptake mod -0.58, PostGolgi ctrl 12, PLAP act 1, PostGolgi yeast 11 and Cav32 inh 0.06.
Cc1c([N+](=O)[O-])c(C(=O)N2CCCC2)nn1C was read as DAT uptake mod 0.18, PostGolgi ctrl 42*, PLAP act 0.8, PostGolgi yeast -3 and Cav32 inh 0.24.
`COc1cccc(-c2cc(C(=O)N3CCc4ccccc4C3)no2)c1` gave DAT uptake mod 2.2, D1 mod 1.1, PostGolgi ctrl 21, PLAP act 1.2, PostGolgi yeast 1 and Cav32 inh -2.3.
For NC(N)=N/N=C/c1ccc(OCc2ccccc2Cl)cc1 the results were DAT uptake mod 0.53, PostGolgi ctrl 36*, PLAP act 1.1 and PostGolgi yeast 11.
Screening COCc1cc(C)nc(OCC(=O)N/N=C/c2ccc(-c3cccc([N+](=O)[O-])c3)o2)c1C#N returned PostGolgi ctrl -1, PLAP act 1.1 and PostGolgi yeast -2.
For Cc1cc(C)c2nc(Nc3nc(C)cc(=O)[nH]3)nc(C)c2c1 the results were D1 mod -3.6*.
For O=C(CSc1nnc(CNC(=O)c2ccccc2F)o1)c1ccccc1 the results were DAT uptake mod -1.5, D1 mod -0.78, PostGolgi ctrl -2, PLAP act 1.2, PostGolgi yeast -5 and Cav32 inh 0.025.
COc1ccccc1N(C(=O)NCc1ccccc1)C1=NCC(C)S1 (stereo not drawn) was read as DAT uptake mod -1.1, D1 mod -0.66, PostGolgi ctrl 48*, PLAP act 1.4, PostGolgi yeast -4 and Cav32 inh -4.7*.
Screening Cc1nn(Cc2ccccc2)c(N)c1-c1ccccc1 returned DAT uptake mod -0.93, D1 mod -0.52, PostGolgi ctrl 3, PLAP act 0.8, PostGolgi yeast 34* and Cav32 inh 0.16.
CCOC(=O)N1CCC(NC(=O)C(NC(=O)C2CCC(C)CC2)C(C)CC)CC1 (stereo not drawn) was read as PostGolgi ctrl -9, PLAP act 1.5 and PostGolgi yeast 9.
